{"source": "PubChem BioAssay (NCI)", "note": "This is part of a sample that, as a whole, favours compounds with a hit. Of some 79,000 tested, about 15% had one in any assay. Values without a mark were called inactive. Active and inactive are the calls of the source. Cut-off read from the data, not from the text of the source: active = growth inhibition above about 70%; inactive = the rest. Where a SMILES comes first, the peptide text is derived from it. [ ]: non-standard residue; d: D form. The star is where a group is joined. Hyp = O=C(O)[CH]1C[CH](O)CN1; Cbz = O=C(OCc1ccccc1)*"}
{"assay": "NCI Yeast Anticancer Drug Screen. Data for the bub3 strain (AID 167)", "conditions": "S. cerevisiae bub3 mutant strain, at 50.0 µM, active compounds read high", "method_in_brief": "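Growth of a checkpoint-deficient yeast mutant is measured after compound exposure. Values represent inhibition relative to vehicle.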"}
{"compound": "CC(C(=O)O)C1(O)CCCCC1", "note": "(configuration not stated)", "growth inhibition": "13.7%"}
{"compound": "COc1ccc2c(c1)CCC1C(=O)NN=C21", "note": "(configuration not stated)", "growth inhibition": "-23.1%"}
{"compound": "CC(=O)N1OCCc2ccccc21", "growth inhibition": "-5.5%"}
{"compound": "NC(=O)CNC(=O)C1CC(O)CN1C(=O)C1CCCN1C(=O)OCc1ccccc1", "note": "(stereo not drawn) (Cbz-Pro-[Hyp]-Gly-NH2; configuration not given here)", "growth inhibition": "9.45%"}
{"compound": "CCCc1c(O)ccc(C)c1C", "growth inhibition": "-7.35%"}
{"compound": "c1ccc(C(c2ccccc2)c2cc(-c3cc(C(c4ccccc4)c4ccccc4)[nH]n3)n[nH]2)cc1", "growth inhibition": "-11.6%"}
{"compound": "O=C(O)CSC(=S)c1ccccc1", "growth inhibition": "-15.8%"}
{"compound": "Cn1c(=N)n(CC(=O)NC23CC4CC(CC(C4)C2)C3)c2ccccc21", "growth inhibition": "2.2%"}
{"compound": "O=C1C(N=Nc2ccc(S(=O)(=O)Nc3ccccn3)cc2)C(=O)N(c2ccccc2)C(=S)N1c1ccccc1", "growth inhibition": "-1.25%"}
{"compound": "O=C(O)C(O)(O)C(O)(O)C(=O)O", "growth inhibition": "-5.85%"}
{"compound": "CCCCCCCCCCCCCCCCCCS", "growth inhibition": "8.3%"}
{"compound": "O=c1[nH]cc(COCC(O)CO)c(=O)[nH]1", "note": "(configuration not stated)", "growth inhibition": "-29.9%"}
{"compound": "Cc1c2c(cc3c1[nH]c1ccccc13)C(=O)c1ccccc1C2=O", "growth inhibition": "68.1%"}
{"compound": "Cc1ccc(Cl)cc1NC(=O)C(Br)C(Br)C(=O)O", "note": "(configuration not stated)", "growth inhibition": "99% (active)"}
{"compound": "Cc1ccc(S(=O)(=O)/N=C/C=P(c2ccccc2)(c2ccccc2)c2ccccc2)cc1", "growth inhibition": "-2.1%"}
{"compound": "COc1ccc(C=Nc2ccc([N+](=O)[O-])cc2O)cc1", "growth inhibition": "19.6%"}
{"compound": "O=C1C=C(Sc2ccccc2)c2nccc3c2c1nc1ccccc13", "growth inhibition": "20.1%"}
